# Sampled rows, rich in hits. Any-hit rate of the full collection: about 11%.
# AMA1 RON2 block: inhibitors of Plasmodium falciparum AMA1-RON2 interaction; AlphaScreen AMA1-biotinylated RON2 peptide binding; Potency, µM (titrated, usually from 58.2 µM), for the others: top-dose activity change, negative = inhibition, usual class: inhibitors; 360,000 tested, 0.2% active; AID 720542;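 further: 0% = vehicle wells and -100% = peptide control; nearly all actives have a fitted effect of over 45% in size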
#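 AMA1 (3D7) with his tag at 25 nM final met compounds first, then biotinylated RON2 peptide at 25 nM; detection used donor plus acceptor beads, 10 µg/mL apiece, read by AlphaScreen after 30 min at room temperature.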
# Sm TGR block: blocks Schistosoma mansoni thioredoxin glutathione reductase; Q962Y6; purified TGR, DTNB reduction, TNB absorbance 405 nm; Potency, µM (series often up to 114 µM), without a hit: at the highest dose activity change, negative = inhibition, usual class: inhibitors; 360,000 tested, 3% active; further: on the % scale 0 is the no-effect control and ±100 the full control effect; nearly all actives have a fitted effect of over 60% in size
#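 First, TGR (20 nM dispensed) and NADPH were mixed with compound. Second, a 15 min room-temperature incubation followed. Third, further NADPH and then DTNB were added to start the reaction. Finally, TNB absorbance was monitored kinetically.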
# Pf growth 96h: inhibits malaria parasite growth, 96 h. AID 504834. 320,000 tested, 6.9% active. P. falciparum luciferase reporter growth, 96 h. Potency, µM (top dose mostly 28.7 µM), for inactives: at the top dose activity change, negative = inhibition, usual class: inhibitors; further: on the % scale 0 is the no-effect control and ±100 the full control effect
#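 Cell-based qHTS: luciferase-tagged P. falciparum in erythrocytes (2% hematocrit, 0.05% parasitemia final) incubated with compounds for 96 hours, 37 C, 5% CO2; luciferase detection reagent then added and luminescence measured.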
# NS1 inh: influenza NS1 inhibition | Potency, µM (highest dose often 46.1 µM), for the others: top-dose activity, positive = more growth | 270,000 tested, 0.4% active | AID 2326; calls by dose curve; further: actives are rising curves; nearly all actives have a fitted effect of over 50% in size
#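 Read-out: OD600 growth recovery of NS1-expressing budding yeast. Cells grown overnight at 30C in -URA glucose medium, washed, resuspended and diluted 1:100 in 2% galactose assay medium, pH 6.0. Same strain lacking NS1 served as positive control.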
# Pf growth 48h: inhibits P. falciparum growth in the first generation, 48 h; P. falciparum luciferase growth in erythrocytes, 48 h; Potency, µM (titrated, usually from 28.7 µM), inactives show top-dose activity change, negative = inhibition, actives largely listed as inhibitors; 310,000 tested, 5.9% active; AID 504832; further: on the % scale 0 is the no-effect control and ±100 the full control effect
#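 Parasite viability was followed by luminescence of a genomically integrated firefly luciferase. Cultures held 0.1% parasitemia at 2% hematocrit (final), incubated under 5% CO2 at 37 C.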
# * = called active by the depositor; u = inconclusive; x = no result shown; ! = a repeat was not active; [ ] = remark or other dose. Unless noted, the call rests on the fitted dose curve; in most records, active means well fitted curve in the direction sought with a large enough effect; inconclusive means small, poorly fitted or top-dose-only effect, or another doubt; inactive means no such curve, though single readings can be large; an effect the other way counts as inactive or inconclusive. Potency means the concentration at half of the fitted maximal effect.
SMILES,AMA1 RON2 block,Sm TGR block,Pf growth 96h,NS1 inh,Pf growth 48h
COCc1cccc(C2=CC(=O)C[C@H](c3ccc(OC)cc3)C2)c1,-1%,0%,29%,x,-2%
Cc1c(NC2(C#N)CCCCC2)c(=O)n(-c2ccccc2)n1C,10%,20µM*,3%,2%,-1%
CC1(C)Cc2c(sc(NC(=O)Cc3ccccc3)c2C#N)C(C)(C)N1,9%,x,x,x,x
Cc1cccc(OCC(=O)Nc2ccc(S(=O)(=O)N3CCCC3)cc2)c1,-8%,0%,36%,-8%,u
O=S(=O)(c1ccccc1)c1nc(-c2cccc(Cl)c2)oc1N1CCOCC1,-14%,32µM*!,u,4%,0%
CC(C)(C)C(=O)Nc1ccccc1C(=O)Nc1cc(Cl)ccc1Cl,23%,12%,4.1µM*,-26%,12µM*
CCOC(=O)c1c(NC(=O)Cn2nc(C(=O)O)c3ccccc3c2=O)sc2c1CCC(C)C2 (stereo not given),-6%,0%,35%,1%,-5%
Nc1nc2c(s1)CCc1ccccc1-2,-19%,0%,56%,-66%,x
Cc1cccc(N(C(=O)CNC(=O)c2ccco2)C(C(=O)NC2CCCC2)c2cccnc2)c1 (stereo not given),12%,0%,4.1µM*,-10%,14%
Cc1ccc(Cl)c(OCC(=O)Nc2ccccc2N2CCCCC2)c1,22%,-7%,u,x,15µM*
CCCN(CCC)C(=O)c1cc(-c2ccc3c(c2)OCO3)nc2ccccc12,24%,-12%,1.7µM*,-7%,x
COc1cc(/C=C/c2ccc3cccc(O)c3n2)cc(OC)c1OC,103%,4%,-9%,0%,u
CCCCc1nnc(NC(=O)Cc2ccc(S(=O)(=O)N3CCOCC3)s2)s1,41%,-21%,u,x,10µM*
Cc1c(OC(C)C(=O)NCc2cccnc2)ccc2c3c(c(=O)oc12)CCCC3 (stereo not given),3%,9%,12µM*,-48%,-16%
Cn1c(SCC(=O)N2CCCC2)nnc1-c1ccc(S(=O)(=O)N2CCCC2)cc1,9%,8%,1%,-9%,-6%
Cc1ccc(-n2c(C)cc(-c3csc(N)n3)c2C)cc1,-4%,-12%,u,4%,u
CNC(=O)c1c(NC(=O)c2nc3ccccc3s2)sc2c1CCC2,x,45µM*,8%,3%,x
Cc1nnc(N2C(=O)c3cccc4c([N+](=O)[O-])ccc(c34)C2=O)s1,4%,4.5µM*,-32%,-26%,-6%
N#Cc1sc2nc(N3CCCCC3)c3c(c2c1N)CCCC3,-1%,0%,u,1%,5.2µM*
COc1ccc(NC(=S)N2CCCC2c2ccc(OC)c(OC)c2)cc1 (stereo not given),17%,-4%,-40%,x,-3%
O=C(N/N=C/c1ccc[nH]1)c1ccc(COc2cccc3cccnc23)cc1,14%,0%,u,4%,10µM*
O=C(Oc1ccc(=O)n(-c2ccccc2)n1)c1cccc(Cl)c1,-2%,16µM*,42%,-26%,32%
O=C(c1ccc(CNS(=O)(=O)c2ccc(Br)cc2)cc1)N1CCC2(CC1)OCCO2,21%,-12%,u,-4%,u
Cn1c(CC(=O)Nc2ccc(Cl)cc2)nnc1SCC(=O)N1CCOCC1,7%,u,u,-13%,7%
COc1cccc(NC(=S)N(CCc2ccc(OC)c(OC)c2)Cc2ccccn2)c1,49%,10%,u,-8%,u
C=CCOc1c(Cl)cc(CNc2ccc(C)c(Cl)c2)cc1OC,x,15%,u,0%,x
CCN(CC)S(=O)(=O)c1ccc(N2CCOCC2)c(NC(=O)C2=COCCO2)c1,-10%,19%,2.1µM*,3%,3.3µM*
COc1ccc(CCN2C(=O)C=CC2=O)cc1OC,16%,x,x,x,x
O=C(CCNS(=O)(=O)c1ccccc1F)N1CCN(S(=O)(=O)c2cccc(F)c2)CC1,12%,-3%,u,x,u

# Screens (PubChem BioAssay)
